# Measured values from PubChem BioAssay AID777 (Sanford-Burnham Center for Chemical Genomics, 2007).
# Hit rate of the full screen: of about 96,000 compounds, about 19,000 (20%) were called active.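 How the source made its calls: active means blocking of liver enzyme CYP2C9 beyond about 50% at 5 µM (limit read from the data); inactive means the rest.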 Not all results are given here.
# Molecular target: Cytochrome P450 2C9 (Homo sapiens) (UniProt P11712)
# Experiment: blockers of cytochrome P450 2C9 activity – biochemical, luminescence, ADME assay, primary screen (AID 777)
# Details: CYP2C9 Supersomes, luciferin-H conversion, at 5 µM, hits give high values
# Chain of Cytochrome P450 2C9 (Homo sapiens) (P11712 whole entry, looked up): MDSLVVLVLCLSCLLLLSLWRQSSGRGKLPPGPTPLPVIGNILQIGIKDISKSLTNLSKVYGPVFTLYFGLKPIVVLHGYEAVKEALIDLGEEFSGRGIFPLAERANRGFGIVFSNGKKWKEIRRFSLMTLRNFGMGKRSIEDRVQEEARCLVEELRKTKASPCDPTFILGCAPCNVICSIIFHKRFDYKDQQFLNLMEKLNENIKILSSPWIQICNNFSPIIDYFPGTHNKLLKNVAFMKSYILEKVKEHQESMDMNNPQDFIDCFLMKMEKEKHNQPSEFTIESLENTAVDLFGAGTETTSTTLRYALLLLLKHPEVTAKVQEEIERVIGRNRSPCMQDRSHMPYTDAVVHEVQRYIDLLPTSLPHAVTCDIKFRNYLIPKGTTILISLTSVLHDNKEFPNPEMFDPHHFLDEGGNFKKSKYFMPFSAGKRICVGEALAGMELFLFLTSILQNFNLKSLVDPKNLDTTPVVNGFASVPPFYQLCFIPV
row,Structure (SMILES),inhibition
1,CC1(C)Cc2c(sc3nc(SCC(=O)NCc4ccccc4)n(-c4ccccc4)c(=O)c23)CS1,-0.2% (inactive)
2,c1ccc(Nc2n[nH]nc2-c2ccccc2)cc1,28.9% (inactive)
3,COc1ccc(/C=N/Nc2nc3ccccc3c(=O)[nH]2)cc1,9.9% (inactive)
4,Cc1oc2nc(SCC(=O)NCc3cccnc3)nc(N)c2c1C,14.4% (inactive)
5,O=S(=O)(N1CCCCC1)N1CCNCC1,-27.8% (inactive)
6,COc1ccc2c3c(c(=O)oc2c1OCC(=O)C(C)(C)C)CCCC3,25.4% (inactive)
7,CCOC(=O)N1CCN(C(=O)C2CCN(S(C)(=O)=O)CC2)CC1,-10.2% (inactive)
8,O=C(Nc1cccc(-c2nc3ncccc3o2)c1)c1ccco1,-2.1% (inactive)
9,CCC(=O)c1c[nH]c(C(=O)NCC2CCCO2)c1 (stereo not given),-7% (inactive)
10,Cc1ccc(-n2c(SCC(=O)Nc3ccc4c(c3)OCO4)nnc2-c2ccccn2)cc1,43% (inactive)
11,CCC(=O)NC(=Nc1nc2ccccc2s1)NC(=O)CC,-88.9% (inactive)
12,CCc1ccccc1N(CC(=O)NCCSCc1ccco1)S(C)(=O)=O,25.8% (inactive)
13,O=C(CN(Cc1ccccc1)C(=O)c1ccc2c(c1)OCCO2)NCc1ccc2c(c1)OCO2,50.2% (active)
14,c1ccc(-c2cn3cccnc3n2)cc1,-1.3% (inactive)
15,Cc1ccc(C2(C(F)(F)F)N=C3Sc4cc(C)cc(C)c4N3C(=O)N2)cc1 (stereo not given),65.5% (active)
16,O=C(OCC(=O)N1CCN(C(=O)c2ccco2)CC1)c1ccccc1Cc1ccccc1,31.9% (inactive)
17,Cc1ccc(C(=O)O)cc1S(=O)(=O)NCC1CCCO1 (stereo not given),5.8% (inactive)
18,O=C(NCc1ccc2c(c1)OCO2)c1cc2c(s1)CS(=O)(=O)C2,25% (inactive)
19,Cc1c(Br)c([N+](=O)[O-])nn1C(C)C(=O)Nc1nccs1 (stereo not given),73.2% (active)
20,Cn1c(CO)cnc1SCc1ccccc1,3.4% (inactive)
21,Cc1ccccc1CN1CCN(C(=O)c2cccc(F)c2)CC1,85.6% (active)
22,CCOC(=O)c1c(C)n(C)c2ccc(OC)c(NC(=O)CN3CCC4(CC3)OCCO4)c12,18.3% (inactive)
23,Cc1cccc(N2CCN(C(=O)CN(C)S(=O)(=O)c3ccc4c(c3)CCC(=O)N4)CC2)c1C,51% (active)
24,CC(C)(C)NC(=O)COc1ccc(CNc2ccc3[nH]c(=O)[nH]c3c2)cc1,31.4% (inactive)

row,Structure (SMILES),inhibition
1,O=C(/C(=N\O)n1cncn1)c1ccc(Br)cc1Br,34.9% (inactive)
2,COc1ccc(OC)c(NC(=O)CSc2nc(N)c(-c3ccccc3)c(=O)[nH]2)c1,29.2% (inactive)
3,Cc1ccc(C(=O)NNC(=O)OC(C)(C)C)c(Cl)c1,1.9% (inactive)
4,COc1ccc(C2CC(=O)C=C(NCC3CCCO3)C2)cc1 (stereo not given),9.3% (inactive)
5,CC(C)Oc1ccc(C(=O)Nc2cc(=O)n(C)c(=O)n2C)cc1,10.6% (inactive)
6,COC(=O)CSc1snnc1-c1ccc(Cl)c(Cl)c1,6.6% (inactive)
7,CC(C)CC(=O)N=C1SC2CS(=O)(=O)CC2N1CCc1ccccc1 (stereo not given),7.8% (inactive)
8,COc1cc2c(cc1OC)C(c1ccc(C)o1)CC(=O)N2 (stereo not given),-9% (inactive)
9,COc1cccc(-c2cnc(OC(C)(C)C)nc2OC(C)(C)C)c1,6.8% (inactive)
10,S=C(NCc1cccs1)Nc1ccc(Cl)cc1,53% (active)
11,CCCC(=O)Nc1nc2ccc(NC(=O)c3cccnc3)cc2s1,27.5% (inactive)
12,CC1(C)NC(=O)N(CCCCSc2ccc(Cl)cc2)C1=O,85.8% (active)
13,COCCOC(=O)C1=C(C)Nc2nc(C)nn2C1c1ccccc1 (stereo not given),16.7% (inactive)
14,COc1ccc(C2C(C(=O)Nc3ccccc3OC)=C(C)Nc3nnnn32)c(OC)c1 (stereo not given),31.8% (inactive)
15,COc1cccc(Nc2ncccc2C(=O)O)c1,-5.5% (inactive)
16,CSc1cc(C)n(-c2ccccc2C)c(=S)c1C(C)=O,14.1% (inactive)
17,O=S1(=O)CCN(Cc2ccccc2Cl)CC1,13.3% (inactive)
18,Cc1ccccc1N1C(=O)C2ON(c3ccccc3)C(c3ccncc3)C2C1=O (stereo not given),65.9% (active)
19,COc1ccc(-c2nnn(CC(=O)N(CCO)C(C(=O)NC3CCCC3)c3ccc(F)cc3)n2)cc1 (stereo not given),-3.9% (inactive)
20,N#Cc1c(N)sc2c1CCN(C(=O)OCc1ccccc1)C2,97.9% (active)
21,CCc1ccccc1NC1c2ccccc2C(=O)N1c1cccnc1 (stereo not given),15.2% (inactive)
22,Cc1ccccc1Nc1nc(N)nc(CN2CCN(c3ccccn3)CC2)n1,23.8% (inactive)
23,COc1ccc(-c2nnc(SC(C)C#N)o2)cc1 (stereo not given),13.9% (inactive)
24,Cc1nc([N+](=O)[O-])nn1C12CC3CC(CC(Br)(C3)C1)C2,18.8% (inactive)

row,Structure (SMILES),inhibition
1,COCCNC(=O)CN(C(=O)CCC(=O)Nc1cc(C)on1)c1ccc(C)cc1C,-2.4% (inactive)
2,C=CCOC(=O)C1=C(C)NC(SCC(=O)OCC)=C(C#N)C1c1ccc(C)cc1 (stereo not given),64.3% (active)
3,CC1(C)COC(c2cccn2Cc2ccccc2Cl)=N1,13.6% (inactive)
4,CSC1=N/C(=C\C=C\c2cccs2)C(=O)S1,-10.5% (inactive)
5,O=C(Cn1cc(/C=N/NC(=O)c2cccc(C(F)(F)F)c2)c2ccccc21)Nc1ccc(F)cc1,23.8% (inactive)
6,Fc1ccc(-n2c(Cc3ccccc3)nnc2SCc2nc(-c3ccc(Cl)cc3)no2)cc1,62.6% (active)
7,O=C1CC(Cc2ccccc2)C(=O)N1c1ccc(Cl)cn1 (stereo not given),20.3% (inactive)
8,CCn1c(-c2ccoc2C)n[nH]c1=S,2.9% (inactive)
9,CCOC(=O)N1CCN(Cc2oc(CO)cc(=O)c2O)CC1,-4.5% (inactive)
10,CCOc1ccc(S(=O)(=O)N(CC(=O)O)c2ccccc2)cc1,17.7% (inactive)
11,COC(=O)c1ccccc1NC(=O)c1cncc(Br)c1,-3.1% (inactive)
12,Cc1cc(NC(=O)CCC2COc3ccccc3O2)no1 (stereo not given),7.1% (inactive)
13,C=C(C)CSc1nc(N)c2c3c(sc2n1)CCC3,51.5% (active)
14,Cc1cc(NC(=O)CN2CCC(O)(c3cccc(F)c3)CC2)no1,23.3% (inactive)
15,COC(=O)[C@H](Cc1ccccc1)NC(=O)Nc1ccc(S(N)(=O)=O)cc1,1.6% (inactive)
16,CC(=O)N=c1ncn(CC(COC(C)=O)OC(C)=O)c2nc[nH]c12 (stereo not given),10.5% (inactive)
17,Cc1nc(-c2ccc(NC(=O)c3cccs3)cc2)cs1,20.2% (inactive)
18,O=C(Nc1cc(=O)[nH]c2ncnn12)c1ccccc1Cl,5.6% (inactive)
19,CCSC1=C(C#N)C(=O)n2c1cc1c2CCCC1,-14.3% (inactive)
20,COc1ccc(CCNS(=O)(=O)c2ccc(C(=O)NCc3ccco3)cc2)cc1OC,71.8% (active)
21,COc1ccc(Cc2nnc(NS(=O)(=O)Cc3ccccc3)s2)cc1,60.3% (active)
22,O=C(Nc1ccccc1)Nc1ccccc1C(=O)NCc1ccco1,88.1% (active)
23,CCCCCN1CC(O)=C(c2ccccc2)C1=N,-11.3% (inactive)
24,CCOc1cccc(-c2nnc3sc(COc4ccc(OC)cc4)nn23)c1,20.9% (inactive)

row,Structure (SMILES),inhibition
1,Cn1c(=O)c2c(nc(SCCNS(=O)(=O)c3ccccc3)n2C)n(C)c1=O,42.7% (inactive)
2,CN(NC(=O)c1ccccc1)c1nc2ccccc2nc1C(F)(F)F,15.5% (inactive)
3,CCN1C(=O)C(CC(=O)Nc2cc(C)ccc2C)SC1=Nc1ccc(S(N)(=O)=O)cc1 (stereo not given),90.8% (active)
4,C=CCNc1nc(N)c(C(=C(C#N)C#N)c2ccccc2)s1,69.6% (active)
5,CC(C)(C)NC(=O)Cn1nnc(-c2ccccc2Cl)n1,-42.7% (inactive)
6,O=C(CCn1c(=S)[nH]c2ccccc2c1=O)NCCCN1CCCC1=O,-4.6% (inactive)
7,COC(=O)CNC(=O)c1ccccc1F,-2.7% (inactive)
8,CC(C)Oc1ccc(C2NC(=O)NC2=O)cc1 (stereo not given),-28.2% (inactive)
9,NC(=O)Cn1c(=O)oc2ccccc21,-13.8% (inactive)
10,CCCCCCNC(=O)CSc1nccn1Cc1ccccc1,77.3% (active)
11,O=C(CCc1ccc(S(=O)(=O)N2CCOCC2)cc1)Nc1ccc2ccccc2c1,55.3% (active)
12,CCOC(=O)N1CCN(C(=O)CSc2ccc(Cl)cc2)CC1,42.4% (inactive)
13,COCCCNC(=O)CCc1nc2cccnc2n1Cc1ccc(OC)cc1,-1.2% (inactive)
14,CCCc1nc(-c2ccccc2O)n(-c2ccccc2)n1,-16.7% (inactive)
15,CCC(=O)c1ccc(OCC(O)CN2CCN(c3cccc(C(F)(F)F)c3)CC2)cc1 (stereo not given),22% (inactive)
16,CC(=O)c1ccc(OCCN2CCOCC2)cc1,9.9% (inactive)
17,COc1cc(NS(=O)(=O)c2ccc(N=Cc3c(C)[nH]n(-c4ccccc4)c3=O)cc2)nc(OC)n1,-9.3% (inactive)
18,CC(=O)Oc1ccc(C(C)=O)c2c1OCCO2,-9.3% (inactive)
19,O=C(c1cc(-c2cccs2)on1)N1CCCCC1,-21.4% (inactive)
20,Cc1cc2c(c(=O)n1Cc1ccco1)C(c1ccccc1)C(C#N)=C(N)O2 (stereo not given),1.2% (inactive)
21,CCOC(=O)c1ccc(NC(=O)CS(=O)(=O)c2cn(CC)c3ccccc23)cc1,20.9% (inactive)
22,Cc1noc(COc2ccccc2OCC(O)CNC(C)(C)C)n1 (stereo not given),26.1% (inactive)
23,C/C(=C\C(=O)c1ccc(Br)cc1)N1CCCCC1,2.1% (inactive)
